HSP90 refold inh = HSP90 refolding inhibition in rabbit reticulocyte lysate; luciferase refolding luminescence, 3 h; inhibition, % at 5.6 µM; hit rate 0.91% among 290,000;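 active = inhibition above the screen-wide mean plus 3 SD, computed separately per campaign, cut at about 16% in these data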;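 also: 0% = DMSO wells and 100% = 60 µM geldanamycin wells; inhibitors lower the luminescence because luciferase stays unfolded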
NALP1 inh = inhibitors of NALP1 inflammasome in yeast; inhibition, % at 10 µM; hit rate 0.61% among 280,000; AID 2071; S. cerevisiae NALP1/ASC/caspase-1 growth, X-gal OD620, 72 h; in the data active = inhibition mostly above about 24%, no sharp cut-off; inactive = mostly below about 32%
Hsp70 act = switches on Hsp70 transcription; HeLa Hsp70 promoter luciferase reporter, luminescence; scaled: vehicle 0, proteasome-inhibitor control 100%; activation, % at 10 µM; hit rate 0.04% among 200,000;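 active = activation above the mean across all tested compounds plus 3 SD, cutoff set per campaign, cut at about 5.5% in these data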;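 also: 100% = MG132 at 30 µM as the positive control and 0% = DMSO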
HSF1 inhib = HSF1 inhibition. NIH3T3-HGL HSE-luciferase, MG132-induced, luminescence 8 h; stronger effect = lower value. activity change, negative = inhibition, % at 7.5 µM (by protocol). hit rate 0.77% among 300,000;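 active = more than half of replicate wells show activity change below -50%, luminescence cut by over half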;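 also: luciferase reports HSF-1 transcriptional activity via heat shock element; 0% = median of DMSO wells and -100% = zero luminescence signal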
p-CIP stab down = p/CIP protein destabilization; F442A p/CIP-EGFP cells, EGFP fluorescence, 16 h; decrease of EGFP signal, % at 10 µM; hit rate 0.01% among 290,000; AID 1984;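 active = EGFP signal decrease of at least 30% at 10 µM or well 3 SD below plate mean, unless failing retest; inactive = the rest, including hits failing retest or dose response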
Target sequence (Q05BA5 1-1403): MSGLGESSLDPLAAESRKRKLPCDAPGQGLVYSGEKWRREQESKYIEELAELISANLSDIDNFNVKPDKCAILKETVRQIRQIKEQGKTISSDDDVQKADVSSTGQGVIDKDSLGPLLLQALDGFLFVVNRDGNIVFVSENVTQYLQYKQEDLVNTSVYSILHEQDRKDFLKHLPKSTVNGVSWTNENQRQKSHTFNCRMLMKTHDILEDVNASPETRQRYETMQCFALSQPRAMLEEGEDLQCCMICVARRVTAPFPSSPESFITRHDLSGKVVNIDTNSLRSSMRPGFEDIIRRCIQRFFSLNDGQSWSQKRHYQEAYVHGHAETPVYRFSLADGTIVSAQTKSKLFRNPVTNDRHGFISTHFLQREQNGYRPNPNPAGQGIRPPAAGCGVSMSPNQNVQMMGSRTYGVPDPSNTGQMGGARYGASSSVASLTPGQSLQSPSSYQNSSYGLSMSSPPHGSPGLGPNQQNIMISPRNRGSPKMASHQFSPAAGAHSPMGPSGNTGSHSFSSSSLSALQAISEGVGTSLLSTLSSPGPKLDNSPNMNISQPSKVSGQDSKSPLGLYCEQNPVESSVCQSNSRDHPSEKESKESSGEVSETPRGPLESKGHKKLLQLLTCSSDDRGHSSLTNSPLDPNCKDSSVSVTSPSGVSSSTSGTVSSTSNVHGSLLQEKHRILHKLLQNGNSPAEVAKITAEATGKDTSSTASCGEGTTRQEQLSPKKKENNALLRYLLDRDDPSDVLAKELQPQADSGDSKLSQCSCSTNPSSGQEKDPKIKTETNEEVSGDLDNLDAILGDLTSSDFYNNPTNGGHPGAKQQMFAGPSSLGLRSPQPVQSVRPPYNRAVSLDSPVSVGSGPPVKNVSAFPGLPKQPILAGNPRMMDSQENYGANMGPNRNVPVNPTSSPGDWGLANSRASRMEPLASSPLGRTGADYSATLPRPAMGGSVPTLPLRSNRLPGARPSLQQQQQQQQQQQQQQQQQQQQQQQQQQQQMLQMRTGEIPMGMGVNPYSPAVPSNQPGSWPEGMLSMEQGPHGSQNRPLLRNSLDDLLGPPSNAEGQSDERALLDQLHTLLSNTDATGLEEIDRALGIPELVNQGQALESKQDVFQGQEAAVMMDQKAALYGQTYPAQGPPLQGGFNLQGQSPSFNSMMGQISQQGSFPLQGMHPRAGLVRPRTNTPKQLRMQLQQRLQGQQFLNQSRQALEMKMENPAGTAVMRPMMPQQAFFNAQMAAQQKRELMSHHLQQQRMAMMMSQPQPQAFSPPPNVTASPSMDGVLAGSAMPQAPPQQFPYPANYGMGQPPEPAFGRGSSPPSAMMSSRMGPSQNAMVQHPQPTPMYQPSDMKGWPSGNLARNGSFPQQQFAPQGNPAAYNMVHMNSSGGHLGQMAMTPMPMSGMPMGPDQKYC
HSF1 activator = increases HSF-1 driven luciferase reporter signal; NIH3T3-HGL HSF-1 luciferase reporter, MG132, 8 h; 100% = twice DMSO control signal; activation, % at 9 µM; hit rate 1.7% among 300,000; AID 504408;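 active = mean replicate activation of at least 50% with a set share of replicates each reaching 50%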;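 also: 0% = median of the neutral control wells and 100% = twice that signal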
* marks the source's active call; other numbers are inactive results; ? = inconclusive; / = no result given. An excerpt weighted towards active compounds, which were near 3.8% of everything screened.

SMILES	HSP90 refold inh	NALP1 inh	Hsp70 act	HSF1 inhib	p-CIP stab down	HSF1 activator
O=C(O)c1cc(-c2cc(C(=O)O)c3ccccc3n2)nc2ccccc12	-2.3	-1.4	/	-2.8	-1.5	3.9
O=C(NCC1CCCO1)c1sc2ccccc2c1Cl (configuration not stated)	4.2	/	0.2	13.1	-10.6	33.6
Cc1[nH]n(-c2ccccc2)c(=O)c1C=NCCc1ccccc1	0.6	10.1	-0.1	44.5	-16.4	89.8*
CCCCN(C(=O)CSCC(=O)Nc1cccc(C)c1)c1c(N)n(Cc2ccccc2)c(=O)[nH]c1=O	/	/	/	6.6	/	17.5
CCNc1nc(SC(C)C(=O)Nc2ccccc2)nc(N2CCOCC2)n1 (configuration not stated)	2.6	10.4	0.2	-1.1	9.2	4.3
CCOP(=O)(OCC)c1nc(-c2cccc3ccccc23)oc1N1CCOCC1	1.4	4.8	-0.3	22.3	-0.7	73.7*
CCCc1nnc(NC(=O)CN2C(=O)c3ccccc3C2=O)s1	3.4	43.6*	-0.2	-4.3	0.1	27.1
COC(=O)c1ccccc1NC(=O)CSc1n[nH]c(-c2cccnc2)n1	-0.8	33.3*	0.2	3.7	-1.5	-1.6
COC(=O)c1cc(CSc2nc3ccccc3c(=O)n2C)oc1C	-0.5	24.2*	/	16.8	-12.5	17.6
CCOc1ccc(-n2cc(-c3ccc(OC)c(OC)c3)[nH]c2=S)cc1	2.3	-12.4	0.3	57.8	-11.0	55.4*
CCOC(=O)NC(=O)/C(C#N)=N\Nc1cccc(OC)c1	0.5	4.3	-0.1	3.8	2.1	-4.8
COC(=O)C1NN=C(C(=O)c2ccc(Cl)cc2)C1c1ccc(OC)cc1 (configuration not stated)	1.2	33.1	-0.6	18.9	8.3	53.9*
CCOC(=O)C1=C(c2ccccc2)NC(SC)=C(C#N)C1c1ccco1 (configuration not stated)	3.0	1.5	-0.2	29.7	-22.3	51.5*
Fc1ccc(-n2cc(-c3ccccc3)c3c(N4CCOCC4)ncnc32)cc1	-2.0	-15.6	-0.1	-51.9*	1.0	-58.4
N/C(=N\OC(=O)Nc1ccccc1)c1ncc([N+](=O)[O-])s1	0.7	/	/	40.3	-16.5	64.8*
Cc1ccc(/C=C2\SC(=S)N(CCC(=O)NNC(=O)c3ccccc3O)C2=O)cc1	5.5	-3.7	/	-14.1	12.8	-2.9
COc1ccc(C(=O)OC(C)C(=O)NC(C)CCc2ccccc2)cc1OC (configuration not stated)	-2.1	6.7	/	2.0	1.3	5.3
CCCOC(=O)c1ccc(NC(=O)c2ccccc2[N+](=O)[O-])cc1	-2.3	15.8	0.0	15.7	4.8	24.8
COc1cc2nc(CSc3nc(-c4ccc(F)cc4)cs3)[nH]c(=O)c2cc1OC	2.3	19.1	-0.1	21.1	2.6	66.7*
CCOc1cc(CNc2ccc3c(c2)OCCO3)cc(Br)c1OC	5.8	0.7	-0.2	-47.0	-13.6	-57.8
O=C(O)c1cc(S(=O)(=O)N(Cc2ccccc2)c2ccccc2Cl)ccc1Cl	0.2	3.2	/	-52.3*	3.1	-57.0
C=C(C)C(=O)Oc1ccc(N2C(=O)[C@@H]3C4C=CC(C4)[C@@H]3C2=O)cc1	-0.3	3.6	/	2.3	-2.0	6.2
O=C(NCc1ccccc1Cl)C1CCC(CNc2c(N3CCOCC3)c(=O)c2=O)CC1 (configuration not stated)	2.0	/	/	-6.2	2.8	-22.6
COc1ccc(CCN2CC(C(=O)NCCc3ccccn3)CCC2=O)cc1 (configuration not stated)	-2.0	4.5	/	3.1	-12.9	-7.6
O=C1CCCc2cc3c(cc21)CC1(C3)Cc2cc3c(cc2C1)C(=O)CCC3	-0.2	12.0	/	-20.6	6.2	-35.8
SMILES	HSP90 refold inh	NALP1 inh	Hsp70 act	HSF1 inhib	p-CIP stab down	HSF1 activator
O=C(NCC12CC3CC(CC(C3)C1)C2)c1cc2n(n1)C(C(F)(F)F)CC(c1ccco1)N2 (configuration not stated)	29.7*	8.2	-0.4	4.4	2.0	0.5
COC(=O)c1c(C)[nH]c(C)c1-c1cccc([N+](=O)[O-])c1	-3.2	5.5	-0.2	-91.2*	-7.0	-93.2
COc1cc(/C=N/N=C(N)N)ccc1OCc1ccccc1Cl	-1.3	9.8	-0.3	17.0	15.3	54.9*
CCCCn1c(N)c(N(CC(C)C)C(=O)C2CCN(S(=O)(=O)c3ccc(C)c(C)c3)CC2)c(=O)[nH]c1=O	-3.1	16.9	/	24.4	6.3	?
COc1cc2c(cc1OC)CN(c1ccc(C(F)(F)F)cn1)CC2	-0.2	11.1	/	65.8	-7.6	102.1*
COc1cccc(C(=O)NCc2ccc(-c3nc4ccccc4s3)cc2)c1	1.1	17.2	-0.1	5.9	-3.0	17.6
COc1ccc(S(=O)(=O)N2CCCC(C(=O)N3CCOCC3)C2)cc1OC (configuration not stated)	-2.0	8.4	/	4.1	4.6	2.0
COc1cc([N+](=O)[O-])cc(/C=N/NC(=O)c2ccc(NC(=O)c3ccc(C)cc3)cc2)c1O	0.4	27.3	-0.2	-58.3*	2.8	-65.3
Cc1ccc(NC(=O)Nc2cc(S(C)(=O)=O)ccc2Cl)cc1	0.7	-12.0	/	4.7	-10.4	17.3
COc1ccc(CN2CC(C(=O)N3CC(C)CC(C)C3)CC2=O)cc1 (configuration not stated)	1.7	12.2	/	-2.8	3.5	-9.1
Cc1nnnn1/C(=C\c1ccccc1)C(=O)OCC(=O)Nc1ccc(Cl)cc1F	/	/	/	341.3	/	333.5*
Cc1ccc(S(=O)(=O)c2c(CO)c(-c3ccccc3)nn2C)cc1	-2.5	8.8	-0.3	1.1	-5.7	4.5
Cc1ccc(-c2cc3nc(-c4ccccc4)cc(N)n3n2)cc1	1.7	23.1	0.2	31.9	-13.7	61.5*
CN1c2ccsc2C(O)=C(C(=S)Nc2ccccc2)S1(=O)=O	0.2	1.2	0.4	5.5	-4.7	-0.9
CCCN1CNc2c(c(=O)[nH]c(=S)n2CCc2ccc(OC)c(OC)c2)C1	-2.2	-7.6	-0.2	-6.3	-9.1	-1.2
COc1ccccc1N1CCN(/N=C\c2ccccc2)CC1	2.3	4.3	/	-3.2	-4.7	23.7
O=C(Nc1nccs1)c1cccc(N2C(=O)c3cccc4c([N+](=O)[O-])ccc(c34)C2=O)c1	1.0	0.7	-0.4	148.1	-42.5	170.3*
Cc1oc(-c2ccccc2F)nc1CS(=O)(=O)CC(=O)NCCCN1CCN(C)CC1	1.4	25.8	/	99.7	8.8	147.9*
O=C(CCC(=O)c1ccc(F)cc1)NCc1ccccc1C(F)(F)F	3.5	-9.1	/	2.8	-18.1	4.6
CCN(CC)S(=O)(=O)c1cccc(C(=O)OC2CC(C)OC2=O)c1 (configuration not stated)	16.5*	18.7	/	-1.7	-5.4	0.6
O=C(Nc1ccc2c(c1)CCCN2C(=O)c1cccs1)c1cccc(F)c1	-0.2	36.1	/	35.4	-3.1	59.5*
Cc1ccc(C(=O)NCC(C)NC(=O)c2ccc(C)c([N+](=O)[O-])c2)cc1[N+](=O)[O-] (configuration not stated)	/	/	/	51.0	/	87.7*
Cc1ccc(C(=O)Nc2ncc([N+](=O)[O-])s2)cc1	80.0*	21.9	/	5.8	-8.1	-17.8
Cc1ccc(C(=O)Nc2ccc3c(c2)C(=O)NC3=O)cc1	-0.5	23.7	/	-56.7*	-1.5	-66.2

Bioassay records deposited in PubChem BioAssay by several laboratories.
